Results published in the supplement of paper PMC9262897, “Low-cost anti-mycobacterial drug discovery using engineered E. coli” (Nature Communications, 2022).
Structures can show the parent of a compound that is named as a salt. ± gives the standard deviation of the averaged measurements.

Key:
Assay in all cases: growth (OD600 after 10 h); higher = more growth (less inhibition)
[1] = system: E. coli TESEC Alr+ wild-type control; details: compound 0.1 mM; raw OD600 reference: median of DMSO wells 0.241, cell-free background 0.041
Protocol: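 TESEC Mtb Alr E. coli, or the Alr+ wild-type control, in 384-well plates with Prestwick library compounds at 0.1 mM and 1% DMSO, across arabinose induction levels of 1E3 to 1E7 nM. Growth is read as OD600 after 10 h at 37 °C in triplicate biological replicates.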

E. coli TESEC Mtb Asd = details: compound 0.1 mM
Protocol: (§1)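 TESEC E. coli strains in which the native enzyme is deleted and replaced by arabinose-inducible Mtb Asd, DapB, CysH or TrpD, each grown in its selective medium. Strains were screened against the Prestwick library at 0.1 mM and 1% DMSO in 384-well format at low and high arabinose induction. Growth is read as OD600 after 10 h in triplicate.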

E. coli TESEC Mtb DapB = details: compound 0.1 mM
Protocol: as §1

[2] = system: E. coli TESEC Alr+ wild-type control; details: compound 0.1 mM; raw OD600 reference: median of DMSO wells 0.49, cell-free background 0.052
Protocol: (§2)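 TESEC Mtb Alr E. coli (ΔaraC ΔtolC ΔentC Δalr ΔdadX, arabinose-inducible Mtb Alr) or the Alr+ wild-type control strain, grown in defined M9-fructose medium without D-alanine in 96-well plates with Prestwick library compounds at 0.1 mM and 1% DMSO. Low Alr induction is 0.1 µM arabinose and high induction is 10 mM arabinose.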

E. coli TESEC Mtb Alr = details: compound 0.1 mM
Protocol: as §2

[3] = arabinose induction (level): High, raw OD600 reference: median of DMSO wells 0.331, cell-free background 0.041
[4] = arabinose induction (level): Low, raw OD600 reference: median of DMSO wells 0.417, cell-free background 0.041
[5] = arabinose induction (level): High, raw OD600 reference: median of DMSO wells […], cell-free background 0.041
[6] = arabinose induction (level): Low, raw OD600 reference: median of DMSO wells 0.227, cell-free background 0.041
[7] = arabinose 100 nM, raw OD600 reference: median of DMSO wells 0.413, cell-free background 0.052
[8] = arabinose 10000000 nM, raw OD600 reference: median of DMSO wells […], cell-free background 0.052

| Compound | growth [1] | growth (E. coli TESEC Mtb Asd; [3]) | growth (E. coli TESEC Mtb Asd; [4]) | growth (E. coli TESEC Mtb DapB; [5]) | growth (E. coli TESEC Mtb DapB; [6]) | growth [2] | growth (E. coli TESEC Mtb Alr; [7]) | growth (E. coli TESEC Mtb Alr; [8]) |
| --- | --- | --- | --- | --- | --- | --- | --- | --- |
| CCC(C)(C)C(=O)O[C@H]1C[C@@H](C)C=C2C=C[C@H](C)[C@H](CC[C@@H]3C[C@@H](O)CC(=O)O3)[C@H]21 [Simvastatin] | 0.198 ± 0.017 | 0.0906 ± 0.015 | 0.197 ± 0.023 | 0.161 ± 0.021 | 0.175 ± 0.0069 | 0.311 ± 0.016 | 0.392 ± 0.014 | 0.0705 ± 0.023 |
| CCOC(=O)[C@H](CCc1ccccc1)N[C@@H](C)C(=O)N1[C@H](C(=O)O)C[C@@H]2CCC[C@@H]21 [Ramipril] | 0.22 ± 0.014 | 0.253 ± 0.065 | 0.365 ± 0.092 | 0.188 ± 0.013 | 0.229 ± 0.0092 | 0.586 ± 0.011 | 0.42 ± 0.0058 | 0.295 ± 0.022 |
| CN1C(C)(C)CCCC1(C)C [Pempidine tartrate] | 0.245 ± 0.0082 | 0.343 ± 0.023 | 0.434 ± 0.024 | 0.203 ± 0.024 | 0.239 ± 0.043 | 0.572 ± 0.089 | 0.4074 ± 0.0021 | 0.335 ± 0.011 |
| CNCCCN1c2ccccc2CCc2ccccc21 [Desipramine hydrochloride] | 0.184 ± 0.0044 | 0.157 ± 0.011 | 0.222 ± 0.03 | 0.171 ± 0.014 | 0.202 ± 0.0094 | 0.578 ± 0.053 | 0.403 ± 0.01 | 0.287 ± 0.011 |
| CC12CC3CC(C)(C1)CC(N)(C3)C2 [Memantine Hydrochloride] | 0.161 ± 0.005 | 0.256 ± 0.039 | 0.155 ± 0.011 | 0.165 ± 0.011 | 0.199 ± 0.0086 | 0.503 ± 0.12 | 0.398 ± 0.018 | 0.392 ± 0.018 |
| CCOC(=O)[C@H](CCc1ccccc1)N[C@@H](C)C(=O)N1CCC[C@H]1C(=O)O [Enalapril maleate] | 0.247 ± 0.014 | 0.322 ± 0.039 | 0.373 ± 0.067 | 0.188 ± 0.018 | 0.268 ± 0.029 | – | 0.412 ± 0.011 | 0.355 ± 0.017 |
| Cc1cnc(NC(=O)C2=C(O)c3ccccc3S(=O)(=O)N2C)s1 [Meloxicam] | 0.148 ± 0.0039 | 0.245 ± 0.035 | 0.296 ± 0.1 | 0.201 ± 0.021 | 0.195 ± 0.0074 | – | 0.33 ± 0.04 | 0.221 ± 0.016 |
| CN1CCC(=C2c3ccccc3C=Cc3ccccc32)CC1 [Cyproheptadine hydrochloride] | 0.145 ± 0.0056 | 0.15 ± 0.0059 | 0.186 ± 0.0032 | – | – | – | 0.4129 ± 0.0017 | 0.276 ± 0.016 |
| CC(C)(Sc1cc(C(C)(C)C)c(O)c(C(C)(C)C)c1)Sc1cc(C(C)(C)C)c(O)c(C(C)(C)C)c1 [Probucol] | 0.248 ± 0.0044 | 0.344 ± 0.1 | 0.408 ± 0.093 | 0.207 ± 0.014 | 0.22 ± 0.016 | – | 0.407 ± 0.0098 | 0.366 ± 0.015 |
| CC(=C(CCO)SSCC1CCCO1)N(C=O)Cc1cnc(C)nc1N (stereo in doubt) [Fursultiamine Hydrochloride] | 0.245 ± 0.0085 | 0.215 ± 0.0087 | 0.275 ± 0.052 | 0.195 ± 0.024 | 0.247 ± 0.012 | – | 0.399 ± 0.013 | 0.323 ± 0.019 |
| O=C1NCN(c2ccccc2)C12CCN(CCCC(c1ccc(F)cc1)c1ccc(F)cc1)CC2 [Fluspirilen] | 0.0416 ± 0.0009 | 0.0816 ± 0.034 | 0.0703 ± 0.0098 | 0.167 ± 0.014 | 0.19 ± 0.021 | – | 0.0516 ± 0.00059 | 0.0605 ± 0.008 |
| CCCNC(C)C(=O)Nc1ccccc1C (stereo not drawn) [Prilocaine hydrochloride] | 0.234 ± 0.0054 | 0.322 ± 0.093 | 0.408 ± 0.031 | – | – | 0.493 ± 0.068 | 0.427 ± 0.012 | 0.333 ± 0.008 |
| Cc1ccc(N(CC2=NCCN2)c2cccc(O)c2)cc1 [Phentolamine hydrochloride] | 0.219 ± 0.0053 | 0.252 ± 0.065 | 0.377 ± 0.048 | – | – | 0.452 ± 0.0089 | 0.411 ± 0.019 | 0.352 ± 0.026 |
| CCN(CC)CCc1nc(-c2ccccc2)no1 [Oxalamine citrate salt] | 0.23 ± 0.012 | 0.307 ± 0.045 | 0.332 ± 0.031 | 0.186 ± 0.0074 | 0.216 ± 0.013 | – | 0.406 ± 0.011 | 0.343 ± 0.015 |
| CC[C@]12CCCN3CCc4c(n(c5ccccc45)[C@@](O)(C(=O)OC)C1)[C@@H]32 [Vincamine] | 0.235 ± 0.0064 | 0.375 ± 0.011 | 0.456 ± 0.006 | 0.191 ± 0.015 | 0.266 ± 0.071 | – | 0.422 ± 0.011 | 0.322 ± 0.011 |
| COc1cc(NS(=O)(=O)c2ccc(N)cc2)nc(OC)n1 [Sulfadimethoxine] | 0.2298 ± 0.0014 | 0.266 ± 0.0084 | 0.403 ± 0.025 | – | – | – | 0.425 ± 0.0055 | 0.332 ± 0.031 |
| CN1CCN(CC(=O)N2c3ccccc3C(=O)Nc3cccnc32)CC1 [Pirenzepine dihydrochloride] | 0.242 ± 0.0032 | 0.28 ± 0.051 | 0.418 ± 0.034 | 0.19 ± 0.013 | 0.253 ± 0.038 | – | 0.4155 ± 0.0034 | 0.334 ± 0.019 |
| CCN(CC)C(=O)C1(c2ccccc2)CC1CN (stereo not drawn) [Milnacipran hydrochloride] | 0.233 ± 0.011 | 0.239 ± 0.024 | 0.385 ± 0.033 | 0.203 ± 0.016 | 0.259 ± 0.026 | – | 0.424 ± 0.014 | 0.322 ± 0.0073 |
| CC(=O)Nc1ccc(O)cc1 [Acetaminophen] | 0.251 ± 0.0034 | 0.473 ± 0.034 | 0.455 ± 0.0071 | 0.215 ± 0.018 | 0.251 ± 0.027 | – | 0.407 ± 0.015 | 0.335 ± 0.011 |
| CNCCCC12CCC(c3ccccc31)c1ccccc12 [Maprotiline hydrochloride] | 0.269 ± 0.0086 | 0.197 ± 0.0097 | 0.164 ± 0.016 | – | – | – | 0.41 ± 0.0086 | 0.28 ± 0.013 |
| CCCc1nc2c(C)cc(-c3nc4ccccc4n3C)cc2n1Cc1ccc(-c2ccccc2C(=O)O)cc1 [Telmisartan] | 0.208 ± 0.0078 | 0.2439 ± 0.00056 | 0.41 ± 0.024 | – | – | 0.505 ± 0.043 | 0.283 ± 0.052 | 0.337 ± 0.018 |
| CN(C)/N=N/c1[nH]cnc1C(N)=O [Dacarbazine] | 0.211 ± 0.0036 | 0.278 ± 0.036 | 0.362 ± 0.12 | – | – | – | 0.405 ± 0.013 | 0.296 ± 0.024 |
| COc1cc2nc(N3CCN(C(=O)c4ccco4)CC3)nc(N)c2cc1OC [Prazosin hydrochloride] | 0.242 ± 0.0066 | 0.263 ± 0.09 | 0.348 ± 0.091 | – | – | 0.498 ± 0.007 | 0.399 ± 0.013 | 0.3092 ± 0.0026 |
| Cn1c(=O)c2[nH]cnc2n(C)c1=O [Aminophylline] | 0.246 ± 0.005 | 0.287 ± 0.065 | 0.457 ± 0.018 | 0.226 ± 0.017 | 0.234 ± 0.023 | – | 0.406 ± 0.015 | 0.355 ± 0.019 |
| COc1cc(NC(C)CCCN)c2ncccc2c1 (stereo not drawn) [Primaquine diphosphate] | 0.0466 ± 0.00081 | 0.0857 ± 0.0065 | 0.0611 ± 0.0046 | 0.122 ± 0.092 | 0.0664 ± 0.0032 | – | 0.38 ± 0.018 | 0.08 ± 0.024 |
